TGFb SMAD3 inh: TGF-b pathway inhibition; AID 588855; Potency, µM (doses to about 46.1 µM), most hits filed as inhibitors; HepG2 CAGA-GFP TGF-b/SMAD3 reporter, GFP fluorescence, 18 h; TGF-beta stimulated, 500 pg/mL final; 410,000 tested, 1.2% active; also: nearly all actives have a fitted effect of over 65% in size
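Smad-responsive CAGA-GFP expression was quantified in HEPG2 cells exposed to compounds and 500 pg/mL final TGF-beta for 18 h at 37 degrees C; unstimulated wells defined full inhibition.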
Nrf2 block: Nrf2 pathway inhibition; A549 ARE-Fluc reporter, luciferase luminescence, 18-24 h; Potency, µM (doses to about 46 µM), hits mostly inhibitors; 360,000 tested, 2.1% active; also: nearly all actives have a fitted effect of over 60% in size
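In this cell-based qHTS, ARE-driven firefly luciferase in A549 cells reports Nrf2 activity; the luminescent signal after BugLite lysis is the measured value, with a prior CellTiter-Fluor read for cell health.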
S2 tox: cell viability loss in ATXN counter-screen; AID 651635; Potency, µM (top dose mostly 56.7 µM), hits mostly cytotoxic; 400,000 tested, 0.49% active; S2 cells (HEK-293 line with an ATXN2-luciferase reporter) viability, CellTiter-Fluor protease fluorescence, 24 h; also: nearly all actives have a fitted effect of over 40% in size
A549 tox-1: kills or reduces viability of A549 cells in Nrf2 counter-screen; A549 ARE-Fluc cells, CellTiter-Fluor viability, 18-24 h; Potency, µM (highest dose often 46 µM), most hits filed as inhibitors; 390,000 tested, 0.16% active
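Cytotoxicity counterscreen: CellTiter-Fluor fluorescence was measured in A549 ARE_Fluc cells after 18-24 h of compound exposure in a concentration series. The subsequent BugLite luminescent read reports ARE-luciferase activity.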
ATXN2 expr inh: reduces ATXN2 reporter expression in HEK-293 cells. Potency, µM (doses to about 57 µM), usual class: inhibitors. 360,000 tested, 0.72% active. HEK-293 ATXN2-luciferase reporter, luminescence, 24 h; also: nearly all actives have a fitted effect of over 55% in size
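qHTS (up to 57 uM final) was run with 24 h compound exposure of reporter cells at 37 °C. Each well was multiplexed: SteadyGlo luminescence measured ATXN2-luciferase expression after a fluorogenic Gly-Phe-AFC viability readout (25 uM final).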
HepG2 tox-1: counter-screen for TGF-b inhibitors: cytotoxicity in HepG2 cells; HepG2 CAGA-GFP viability, ATP luminescence, 18 h; Potency, µM (top dose mostly 46.1 µM), actives largely listed as cytotoxic; 410,000 tested, 0.76% active; AID 588856
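HepG2 CAGA-GFP cells (1000/well, DMEM with 1% FBS) received compound, then TGF-beta at 500 pg/mL final, and were incubated 18 hours at 37 degrees C. Viability was read by CellTiter-Glo luminescence. Media-only wells were set as complete cell-killing and DMSO as no toxicity.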
FLuc enzyme inh: blocks purified firefly luciferase in Nrf2 counterscreen; shares compounds with Nrf2 block; purified firefly luciferase, luminescence inhibition; Potency, µM (highest dose often 57.5 µM), actives largely listed as inhibitors; 1,400 tested, 4% active; AID 720522; also: nearly all actives have a fitted effect of over 65% in size
Target sequence (P08659 whole entry, looked up): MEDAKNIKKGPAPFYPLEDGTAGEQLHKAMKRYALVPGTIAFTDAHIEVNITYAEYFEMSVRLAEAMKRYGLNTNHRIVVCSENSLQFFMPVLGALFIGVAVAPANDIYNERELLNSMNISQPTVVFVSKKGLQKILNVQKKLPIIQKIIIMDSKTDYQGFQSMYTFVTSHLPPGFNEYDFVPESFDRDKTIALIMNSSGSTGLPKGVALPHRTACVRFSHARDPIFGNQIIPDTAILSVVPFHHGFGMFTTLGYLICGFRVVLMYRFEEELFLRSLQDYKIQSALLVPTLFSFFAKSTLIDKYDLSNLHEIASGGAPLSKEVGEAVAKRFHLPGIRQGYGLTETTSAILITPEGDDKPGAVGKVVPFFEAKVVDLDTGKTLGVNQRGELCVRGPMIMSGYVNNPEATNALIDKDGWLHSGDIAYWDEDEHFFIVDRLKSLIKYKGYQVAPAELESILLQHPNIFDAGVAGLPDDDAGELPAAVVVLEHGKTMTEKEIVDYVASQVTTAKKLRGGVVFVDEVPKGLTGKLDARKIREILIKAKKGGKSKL
A549 tox-2: counter-screen for Nrf2 inhibitors: cytotoxicity in A549 ARE cells; 1,400 tested, 2% active; AID 720523; Potency, µM (titrated, usually from 46.1 µM), usual class: inhibitors; A549 ARE-Fluc cells, cytotoxicity counterscreen; shares compounds with Nrf2 block;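 also: cells exposed to compounds for 18 to 24 hours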
ARE-Fluc inh: Nrf2 inhibition confirmed, A549 ARE-luciferase; 1,400 tested, 74% active; A549 ARE-firefly luciferase reporter, luminescence; Potency, µM (top dose mostly 46.1 µM), actives largely listed as inhibitors; shares compounds with Nrf2 block; AID 720524; also: nearly all actives have a fitted effect of over 65% in size
TGFb CAGA inh: TGF-b pathway inhibition, cherry-pick retest. 1,600 tested, 63% active. AID 720534. shares compounds with TGFb SMAD3 inh. HepG2 CAGA-GFP TGF-b reporter, GFP fluorescence, 18 h; cells stimulated with TGF-beta, 500 pg/mL. Potency, µM (series often up to 46.1 µM), actives largely listed as inhibitors; also: nearly all actives have a fitted effect of over 65% in size
HepG2 tox-2: counter-screen for TGF-b inhibitors: cytotoxicity in HepG2 cells | Potency, µM (series often up to 46.1 µM), actives largely listed as inhibitors | HepG2 CAGA-GFP viability, ATP luminescence, 18 h; cells stimulated with TGF-beta, 500 pg/mL | AID 720535 | shares compounds with TGFb SMAD3 inh | 1,600 tested, 27% active; also: nearly all actives have a fitted effect of over 70% in size
CCL64 TGFb inh: blocks TGF-b signaling in CCL64 reporter cells. Potency, µM (series often up to 46.1 µM), hits mostly inhibitors. shares compounds with TGFb SMAD3 inh. 1,600 tested, 41% active. AID 720536. CCL64 CAGA-GFP reporter, TGF-b stimulated, GFP fluorescence, 18 h; also: nearly all actives have a fitted effect of over 65% in size
COP TGFb inh: validation of TGF-b inhibitors in HepG2 COP promoter reporter; 1,600 tested, 3% active; Potency, µM (titrated, usually from 46.1 µM), actives largely listed as inhibitors; shares compounds with TGFb SMAD3 inh; HepG2 COP-GFP TGF-b reporter, GFP fluorescence, 18 h; cells stimulated by added recombinant TGF-beta; also: nearly all actives have a fitted effect of over 70% in size
Large screens that a line does not name were inactive (follow-up assays come after a bar, where shown). Most compounds without a hit are left out; they make up all but 3.8% or so of the library. Calls follow the shape of the dose curve; as a rule, active = well fitted curve in the direction sought with a large enough effect; inconclusive = small, poorly fitted or top-dose-only effect, or another doubt; inactive = no such curve, though single readings can be large; an effect the other way counts as inactive or inconclusive.

CCOC(=O)c1cnc2ccc(OCC)cc2c1NCCc1ccc(OC)c(OC)c1	TGFb SMAD3 inh 13µM, Nrf2 block 3.7µM (no result: S2 tox, ATXN2 expr inh) | FLuc enzyme inh inactive | A549 tox-2 inconclusive | ARE-Fluc inh 13µM
O=C(Nc1nc2ccccc2s1)c1ccc(OCC2CCCO2)cc1 (centres undefined)	Nrf2 block inconclusive, S2 tox inconclusive
Cc1ccc(CC(=O)Nc2ncc([N+](=O)[O-])s2)cc1	Nrf2 block inconclusive, S2 tox inconclusive (no result: ATXN2 expr inh)
COc1ccccc1/C=C/C(=O)N1CCc2cc(OC)c(OC)cc2C1C (centres undefined)	TGFb SMAD3 inh 14.1µM, Nrf2 block inconclusive | FLuc enzyme inh inactive | A549 tox-2 inactive | ARE-Fluc inh 7.31µM | TGFb CAGA inh 11.6µM | HepG2 tox-2 inconclusive | CCL64 TGFb inh inactive | COP TGFb inh inactive
CN1CCN(C(=O)CCCN2C(=O)/C(=C/c3ccc(Cl)cc3)SC2=S)CC1	TGFb SMAD3 inh inconclusive, Nrf2 block inconclusive, S2 tox inconclusive, A549 tox-1 inconclusive
CCOC(=O)/C=C(\C)Sc1cc(=O)oc2ccccc12	Nrf2 block inconclusive
O=C(NC(Nc1nc2ccc([N+](=O)[O-])cc2s1)(C(F)(F)F)C(F)(F)F)c1ccccc1Cl	TGFb SMAD3 inh 0.45µM, Nrf2 block 1.8µM, S2 tox inconclusive, A549 tox-1 5.8µM, ATXN2 expr inh inconclusive | TGFb CAGA inh 0.92µM | HepG2 tox-2 1µM | CCL64 TGFb inh 1.5µM | COP TGFb inh inactive
O=S1(=O)CCO[C@H]2CCCC[C@@H]2N1Cc1ccccc1Br	none (no result: Nrf2 block, S2 tox, A549 tox-1, ATXN2 expr inh)
COc1ccc(-c2nc(CSCC(=O)N3CCN(C)CC3)c(C)o2)cc1OC	none
CC(C)C(NC(=O)c1c(F)cccc1F)C(=O)N1CCN(S(=O)(=O)c2ccc(F)cc2)CC1 (centres undefined)	none
Cn1nnnc1Sc1ncnc2scc(-c3ccccc3)c12	TGFb SMAD3 inh inconclusive, Nrf2 block inconclusive, S2 tox inconclusive, ATXN2 expr inh inconclusive
CC1CC(C)C(=O)C(C(CC2CC(=O)NC(=O)C2)OC(=O)CC(=O)c2ccccc2)C1 (centres undefined)	TGFb SMAD3 inh 2.2µM, Nrf2 block 5.2µM, S2 tox inconclusive, A549 tox-1 inconclusive, ATXN2 expr inh 3.5µM | FLuc enzyme inh inactive | A549 tox-2 inactive | ARE-Fluc inh 0.21µM | TGFb CAGA inh 0.41µM | HepG2 tox-2 inconclusive | CCL64 TGFb inh 2.6µM | COP TGFb inh inactive
O=C(NC(=S)NNC(=O)c1cnccn1)c1ccc(Cl)cc1	Nrf2 block 5.8µM, S2 tox inconclusive, ATXN2 expr inh inconclusive | FLuc enzyme inh inactive | A549 tox-2 inactive | ARE-Fluc inh 5.8µM
CC(C)COc1ccccc1C1CC(=O)Nc2cc3c(cc21)OCO3 (centres undefined)	TGFb SMAD3 inh inconclusive, Nrf2 block 8.2µM, S2 tox inconclusive, ATXN2 expr inh inconclusive | FLuc enzyme inh inactive | A549 tox-2 inconclusive | ARE-Fluc inh 23µM
CC(C)(C)c1ccc(OCCNC(=S)Nc2ccccc2)cc1	TGFb SMAD3 inh 14.1µM, Nrf2 block 16.4µM, A549 tox-1 inconclusive | TGFb CAGA inh inconclusive | HepG2 tox-2 inconclusive | CCL64 TGFb inh inconclusive | COP TGFb inh inactive
COc1ccc(S(=O)(=O)Nc2ccc(Oc3ncccn3)c(Cl)c2)cc1	TGFb SMAD3 inh inconclusive, Nrf2 block inconclusive
O=C1N(c2ccccc2)C[C@@H]2C[C@@H](c3cc4ccccc4o3)N3CCC[C@@]123	TGFb SMAD3 inh 0.13µM, Nrf2 block 1.2µM, S2 tox inconclusive, A549 tox-1 inconclusive, ATXN2 expr inh 0.3µM | FLuc enzyme inh inactive | A549 tox-2 inactive | ARE-Fluc inh 2.6µM | TGFb CAGA inh 0.058µM | HepG2 tox-2 inconclusive | CCL64 TGFb inh 0.58µM | COP TGFb inh inactive
C/C(=N/NC(=O)c1ccc(C(C)(C)C)cc1)c1ccccn1	TGFb SMAD3 inh inconclusive, Nrf2 block 5.8µM, A549 tox-1 inconclusive, ATXN2 expr inh inconclusive | FLuc enzyme inh 11µM | A549 tox-2 inconclusive | ARE-Fluc inh inconclusive | TGFb CAGA inh 2.6µM | HepG2 tox-2 inconclusive | CCL64 TGFb inh 9.2µM | COP TGFb inh inactive
CCCN1CNc2c(c(=O)[nH]c(=S)n2CCC(C)C)C1	none (no result: TGFb SMAD3 inh, S2 tox, ATXN2 expr inh, HepG2 tox-1)
COc1ccc(N2CCN(C(c3ccccc3)c3sc4nc(C)nn4c3O)CC2)cc1 (centres undefined)	S2 tox inconclusive, A549 tox-1 inconclusive
CCC1Nc2ncnc(N3CCc4ccccc4C3)c2N(Cc2ccc(Br)cc2)C1=O (centres undefined)	TGFb SMAD3 inh 13µM, S2 tox inconclusive, ATXN2 expr inh inconclusive (no result: Nrf2 block, A549 tox-1) | TGFb CAGA inh 18µM | HepG2 tox-2 18µM | CCL64 TGFb inh inactive | COP TGFb inh inactive
COc1ccccc1N1CCN(C(=O)CCc2nnc3ccc(N4CCC(C)CC4)nn23)CC1	TGFb SMAD3 inh inconclusive
